# Laboratory results published in PubChem BioAssay (NCATS).
# Results filed as inconclusive are left out. Values without a mark were called inactive. Calls of active or inactive are those of the source. Calls follow the shape of the dose curve; as a rule, active = well fitted activation curve with a large enough effect; inconclusive = small, poorly fitted or top-dose-only effect; inactive = no such curve, though single readings can be large or run the other way.
# Experiment: Validation screen for small molecules that induce genotoxicity in human embryonic kidney (HEK293T) cells expressing luciferase-tagged ELG1 (AID 493106); as to activity change, positive = ELG1 induction: 0% is about no effect
# Conditions: luminescence; series mostly up to 46.1 µM; activity change, positive = ELG1 induction: at the top concentration
# From the text: NIH Molecular Libraries Probe Production Network [MLPCN]
# NIH Chemical Genomics Center [NCGC]
# Assay Provider: Kyungjae Myung, NHGRI, NIH
# Keywords: MLPCN, qHTS, NCGC, genotoxicity, cancer
# Cancer cells divide rapidly compared to normal cells in the body. During cell division, cancer cells need to duplicate their genome by DNA replication. The failure of genome duplication leads to cancer cells' death. Therefore, inhibitors of DNA replication could specifically kill cancer cells. Based on this concept, many chemotherapeutic agents were developed and have been used to treat cancer patients. However, there are a limited number of agents available in the clinical setting, and some of those that do exist have low efficacy and severe side effects. Therefore, if we can find the compounds that effectively block DNA replication either by directly damaging DNA or by inhibiting other cellular mechanisms, the options for cancer treatment will be broadened. With this in mind, we developed a quantitative high-throughput ELG1-luciferase reporter gene assay. Since the level of human ELG1 protein is enhanced in response to genetic stresses, increases in luciferase activity can be used to identify compounds that cause genetic stress.
# For genotoxicity screening, 2,000 cells in 5 uL/well were dispensed into white, solid-bottom 1536-well plates using a solenoid-based dispenser. Following transfer of 23 nL compound or DMSO vehicle by a pin tool, the plates were incubated 16 hr at 37 °C and 5% CO2. 5 ul ONE-Glo (Promega) was then added to each plate and following a 30 min incubation at room temperature, luciferase activity was quantified on a ViewLux CCD-based plate reader.
# Potency is read from the fitted curve at half-maximal effect.
SMILES,"activity change, positive = ELG1 induction [%]",Potency
NOCC(=O)O,-11.3,
CN1Cc2sccc2C(c2ccc(O)c(O)c2)C1 (stereo not given),0.0301,
Nc1nc2c(nc(Br)n2C2OC3COP(=O)(O)O[C@@H]3C2O)c(=O)[nH]1 (stereo not given in full),-5.57,
CC(=O)[C@H]1CCC2C3CC=C4C[C@@H](OS(=O)(=O)O)CC[C@]4(C)C3CC[C@@]21C (stereo not given in full),-6.5,
CC(=O)NNC(=O)N1Cc2ccccc2Oc2ccc(Cl)cc21,-5.63,
C[N+](C)(C)CC=O,-0.211,
N[C@H](C(=O)O)[C@H](O)C(=O)O,-6.26,
CNc1ncnc2c1ncn2[C@H]1C[C@H](OP(=O)(O)O)[C@@H](COP(=O)(O)O)O1,-4.03,
CCCN(CCc1ccccc1)C1CCc2c(O)cccc2C1 (stereo not given),-9.33,
N[C@@H](Cc1ccc(F)cc1)C(=O)O,7.25,
O=C(O)C1=CCCN(CCON=C(c2ccccc2)c2ccccc2)C1,-5.33,
CC1CCN(CC[C@H]2CCCN2S(=O)(=O)c2cccc(O)c2)CC1,-3.04,
COc1ccc(CCN(C)CCc2ccc(OC)c(OC)c2)cc1OC,-6.86,
CC(C)NCC(O)COc1ccc(CC(N)=O)cc1 (stereo not given),-0.572,
O=c1ccc2c(OCCCCc3ccccc3)c3ccoc3cc2o1,-11.3,
CN1C2CCC1CC(OC(c1ccccc1)c1ccccc1)C2 (stereo not given),-7.4,
c1ccc2c(c1)CCC[C@H]2Nc1nc2ccccc2[nH]1,-12.3,
NCC(O)C1CCCCCCC1 (stereo not given),-8.28,
CC(C)NC[C@H](O)COc1ccc(CC(N)=O)cc1,-9.15,
O=c1cc(-c2ccccc2F)[nH]c2cc3c(cc12)OCO3,,5.17 µM (active)

SMILES,"activity change, positive = ELG1 induction [%]",Potency
CNCCc1cnc(CCC(c2ccccc2)c2ccccc2)[nH]1,0.873,
CN1CCCC1CCOC(C)(c1ccccc1)c1ccc(Cl)cc1 (stereo not given),-16.6,
OC[C@H]1O[C@@H](n2cnc3cncnc32)[C@H](O)[C@@H]1O,-11.2,
CC(O)C(O)[C@H]1CNc2nc(N)[nH]c(=O)c2N1 (stereo not given in full),-6.02,
CC(=O)O[C@H]1Cc2ccccc2N(C(N)=O)c2ccccc21,1.32,
O=C(O)C1CCCNC1 (stereo not given),1.96,
NCCCNCCCCNCCCN,-5.81,
CCCCCCCCCCCCCCC[C@H](O)[C@H](N)CO,-1.87,
CCN(CC)CCOC(=O)c1cc(Cl)c(N)cc1OC,-1.69,
Oc1cc2c(cc1O)C(c1ccccc1)CNCC2 (stereo not given),-9,
CC(=O)NCCc1c[nH]c2ccc(O)cc12,-4.45,
COc1ccc2c(c1)CCC1C2CC[C@@]2(C)C1CC[C@@H]2NCCCCCCN1C(=O)C=CC1=O (stereo not given in full),-7.82,
O=C(N[C@@H](Cc1ccccc1)C(=O)CCl)OCc1ccccc1,-26.2,
CC(C)(C)c1cc(/C=C(\C#N)C(N)=S)cc(C(C)(C)C)c1O,-20.6,
NC(N)=N[C@@H](CCC(=O)O)C(=O)O,-3.46,
COc1cccc(OC)c1OCCNCC1CSc2ccccc2O1 (stereo not given),-13.7,
N[C@H](C(=O)O)c1cc(O)cc(O)c1,-7.73,
N[C@@H](Cc1ccc(O)c(I)c1)C(=O)O,2.08,
N=C(N)SCCc1cnc[nH]1,-8.34,
COC(=O)C1=C(C)NC(C)=C([N+](=O)[O-])C1c1ccccc1C(F)(F)F (stereo not given),-10.6,
